Source: PubChem BioAssay
An excerpt weighted towards active compounds, which were near 2.6% of everything screened.
Cardio protect: cardioprotection against H2O2-induced cell death, primary screen, uHTS, H9c2 cells, ATPLite luminescence | H9c2 cardiomyocytes, H2O2 injury protection, 2 h | protection from H2O2 cell death, % at 20 µM | hit rate 0.63% among 360,000;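 active = compounds giving at least 50% protection of heart cells from peroxide-induced death in the single-dose screen, raw or plate-pattern-corrected value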
Gli-Sufu block: Gli-Sufu pathway antagonists, primary screen, luciferase luminescence, Sufu-KO-LIGHT cells, uHTS. Sufu-KO-LIGHT fibroblasts, Gli luciferase reporter luminescence. inhibition, % at 5 µM. hit rate 0.74% among 340,000;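 active = inhibition above about 55%, limit read from the data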
COUP-TFII inh: NR2F2 transcriptional activity inhibitors, primary screen, cell-based, luciferase reporter, HEK293T, luminescence. COUP transcription factor 2 (Homo sapiens), P24468. HEK293T NGFI-A luciferase reporter. inhibition, % at 8.6 µM. hit rate 0.7% among 370,000. AID 686940, 2013;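 active = inhibition above a per-plate cutoff, mean inhibition of test wells between control levels plus 3 SD, cut at about 38% in these data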;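 note: cells cotransfected with COUP-TFII expression vector driving the NGFI-A reporter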
Target sequence (P24468 whole entry, looked up): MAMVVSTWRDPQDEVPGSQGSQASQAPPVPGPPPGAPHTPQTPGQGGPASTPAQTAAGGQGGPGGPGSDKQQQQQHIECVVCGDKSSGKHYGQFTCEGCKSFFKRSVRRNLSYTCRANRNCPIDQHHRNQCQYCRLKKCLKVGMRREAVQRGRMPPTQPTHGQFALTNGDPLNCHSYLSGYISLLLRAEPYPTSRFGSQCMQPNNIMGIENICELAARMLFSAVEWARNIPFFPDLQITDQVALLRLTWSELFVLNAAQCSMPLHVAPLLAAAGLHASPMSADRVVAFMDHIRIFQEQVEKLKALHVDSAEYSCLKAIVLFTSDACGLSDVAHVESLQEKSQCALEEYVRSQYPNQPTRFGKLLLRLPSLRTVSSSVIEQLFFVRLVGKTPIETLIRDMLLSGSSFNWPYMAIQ
Jurkat NFkB inh: inhibitors of induced NF-kB luciferase reporter, primary screen, TCR NF-kB activation inhibitor project, cell-based, luminescence, uHTS | hit rate 0.53% among 330,000 | inhibition, % at 4 µM | Jurkat, PMA/ionomycin-induced NF-kB luciferase reporter; in the data active = inhibition above about 50%
TAG inh: inhibitors of triacylglycerol accumulation, primary screen, cell-based, uHTS, fluorescence, H9c2; H9c2 cells, Nile Red lipid (TAG) fluorescence; cells loaded with 200 µM oleic acid; inhibition, % at 12.5 µM; hit rate 0.66% among 230,000;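 active = pattern-corrected inhibition of lipid staining of at least 50% with the nuclear-stain viability signal not falling by more than 50%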
697 NFkB inh: inhibitors of PMA/ionomycin-induced NF-kB reporter, 697 cells, primary screen, B-cell NF-kB inhibitor project, cell-based, luminescence, uHTS; 697 B-cell NF-kB luciferase reporter, 16 h; inhibition, % at 4 µM; hit rate 0.33% among 330,000; AID 435022, 2010; in the data active = inhibition above about 35%
Jurkat NFkB conf: PMA/ionomycin-induced NF-kB reporter inhibitors, Jurkat retest, confirmation, T-cell NF-kB inhibitor project, cell-based, luminescence, single concentration | inhibition, % at 4 µM | Jurkat NF-kB luciferase, 16 h | shares compounds with Jurkat NFkB inh | AID 435020, 2010 | hit rate 27% among 2,700;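 active = inhibition reaching about 45% at 4 µM in either replicate, limit read from the data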
697 NFkB conf: PMA/ionomycin-induced NF-kB reporter inhibitors, 697 retest, confirmation, B-cell NF-kB inhibitor project, cell-based, luminescence, single concentration; shares compounds with 697 NFkB inh; 697 B-cell NF-kB luciferase, 16 h; inhibition, % at 4 µM; hit rate 35% among 2,000; AID 449746, 2010; in the data active = inhibition mostly above about 28%, no sharp cut-off; inactive = mostly below about 22%
Gli-Sufu confirm: Gli-SUFU pathway antagonists, confirmation, single concentration, luciferase luminescence, Sufu-KO-LIGHT cells; shares compounds with Gli-Sufu block; Gli luciferase reporter; inhibition, % at 5 µM; hit rate 40% among 2,500;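 active = mean inhibition at 5 µM reaching about 45%, limit read from the data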
SufuKO cytotox: cytotoxicity in Sufu-KO-LIGHT cells, confirmation, cytotoxicity control for Gli-SUFU antagonist project, cell-based, ATP luminescence, single concentration; shares compounds with Gli-Sufu block; cytotoxicity, % at 5 µM; hit rate 32% among 2,500;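 active = mean cytotoxicity at 5 µM above about 25%, limit read from the data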;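 note: cells exposed to compound overnight for roughly 16 to 18 hours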
Wnt3a counter: Wnt3a reporter signal inhibition, confirmation, counter-screen for Gli-SUFU antagonist project, Wnt-LIGHT cells, luminescence, single concentration | shares compounds with Gli-Sufu block | Wnt3a-driven luciferase reporter | inhibition, % at 6.25 µM | hit rate 20% among 2,500 | AID 651995, 2013;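 active = mean inhibition above about 25%, limit read from the data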
Gal4-VP16 ctr: Gal4-VP16 luciferase reporter inhibitors, counter-screen for COUP-TFII antagonist project, cell-based, luminescence, HEK293; shares compounds with COUP-TFII inh; inhibition, % at 8.5 µM; hit rate 25% among 2,500; AID 687007, 2013; in the data active = inhibition above about 13%
COUP-TFII conf: NR2F2 transcriptional activity inhibitors, confirmation, cell-based, luciferase reporter, HEK293, triplicate | shares compounds with COUP-TFII inh | HEK293 NGFI-A luciferase reporter, luminescence | inhibition, % at 8.5 µM | hit rate 45% among 2,500 | AID 687008, 2013;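 active = mean inhibition over three repeats above a set limit taken from the earlier primary screen, cut at about 38% in these data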
Large screens that a line does not name were inactive (follow-up assays come after a bar, where shown).

COc1ccc(C(=O)CN2C(=O)c3ccccc3S2(=O)=O)cc1	Gli-Sufu block 88, COUP-TFII inh 91, Jurkat NFkB inh 73, 697 NFkB inh 56 | Jurkat NFkB conf 58 | 697 NFkB conf 60 | Gli-Sufu confirm 93 | SufuKO cytotox 38 | Wnt3a counter 102 | Gal4-VP16 ctr 52 | COUP-TFII conf 77
CCCC(=O)Nc1ccc2oc(-c3ccc(OC)c(Br)c3)nc2c1	none (no result: TAG inh)
Nc1[nH]c(C(=O)c2ccccc2)c(-c2ccc3ccccc3c2)c1C(=O)NCc1ccc(F)cc1	none (no result: Cardio protect, Gli-Sufu block, Jurkat NFkB inh, TAG inh, 697 NFkB inh)
CCN1/C(=C/C=C/c2oc3ccc(-c4ccccc4)cc3[n+]2CC)Oc2ccc(-c3ccccc3)cc21	Gli-Sufu block 88, COUP-TFII inh 84, Jurkat NFkB inh 98, 697 NFkB inh 48 | Jurkat NFkB conf inactive | 697 NFkB conf inactive | Gli-Sufu confirm 90 | SufuKO cytotox 35 | Wnt3a counter 39 | Gal4-VP16 ctr 40 | COUP-TFII conf 94
Cc1ccc2nc(-c3ccc(NC(=O)CCN4C(=O)c5ccccc5C4=O)cc3)sc2c1	none (no result: TAG inh) | Jurkat NFkB conf inactive | 697 NFkB conf inactive
COc1cccc(N2CCN(c3ncnc4c3[nH]c3ccccc34)CC2C)c1 (stereo not drawn)	COUP-TFII inh 76, Jurkat NFkB inh 54 (no result: Cardio protect, Gli-Sufu block, TAG inh) | Jurkat NFkB conf 79 | Gal4-VP16 ctr 19 | COUP-TFII conf 84
CCCCCc1ccc(OCCCC[n+]2ccc(C)cc2)c(CCCCC)c1	Gli-Sufu block 86, COUP-TFII inh 56, Jurkat NFkB inh 54 | Jurkat NFkB conf 54 | Gal4-VP16 ctr 21 | COUP-TFII conf inactive
COC(=O)CCN1CCc2cc(N=Nc3ccc([N+](=O)[O-])cc3)ccc21	none | 697 NFkB conf inactive
Cc1ccc(N/C=C(/C#N)c2ccsc2)cc1C	none (no result: TAG inh) | Jurkat NFkB conf inactive
Cc1ccc(-c2nc3ncccn3c2NC(=O)Nc2ccc(F)cc2)cc1	none (no result: Cardio protect, Gli-Sufu block, Jurkat NFkB inh, TAG inh, 697 NFkB inh)
CCc1ccc(CN2CCC(Oc3ccc(C(=O)N4CCCC4)cc3)CC2)cc1	none
COc1ccccc1-[n+]1c(C)cc(/C=C2\Sc3ccccc3N2C)cc1C	Gli-Sufu block 85, COUP-TFII inh 82, Jurkat NFkB inh 93 | Jurkat NFkB conf inactive | Gal4-VP16 ctr inactive | COUP-TFII conf 89
Cc1ncoc1C(=O)NC1CCCc2c1cnn2-c1ccc(C(C)(C)C)cc1 (stereo not drawn)	COUP-TFII inh 60, Jurkat NFkB inh 60 | Jurkat NFkB conf 59 | Gli-Sufu confirm 45 | SufuKO cytotox inactive | Wnt3a counter inactive | Gal4-VP16 ctr inactive | COUP-TFII conf 65
O=C(Nc1ccc2nc3n(c(=O)c2c1)CCCCC3)c1c(F)ccc([N+](=O)[O-])c1F	COUP-TFII inh 43, Jurkat NFkB inh 73 (no result: TAG inh) | Jurkat NFkB conf inactive | 697 NFkB conf inactive | Gal4-VP16 ctr 60 | COUP-TFII conf 79
CCn1nc(C)c(CNC(=O)c2ccc(OC3CCN(Cc4ccccn4)CC3)cc2)c1C	Gli-Sufu block 64, COUP-TFII inh 58, Jurkat NFkB inh 65 | Jurkat NFkB conf 57 | Gli-Sufu confirm 66 | SufuKO cytotox 33 | Wnt3a counter 38 | Gal4-VP16 ctr 16 | COUP-TFII conf 66
CC1(O)C(=O)C2(C)C=CC1C1C(=O)N(c3ccccc3)C(=O)C12 (stereo not drawn)	none (no result: Cardio protect, Gli-Sufu block, Jurkat NFkB inh, TAG inh, 697 NFkB inh)
CCCCCc1ccc(OCCCC[n+]2cccc(C)c2)c(CCCCC)c1	Gli-Sufu block 85, COUP-TFII inh 57, Jurkat NFkB inh 63, 697 NFkB inh 42 | Jurkat NFkB conf 58 | 697 NFkB conf 48 | Gal4-VP16 ctr inactive | COUP-TFII conf inactive
CCOc1cc(CNc2ccc3c(c2)OCCO3)cc(Br)c1OC	COUP-TFII inh 51, Jurkat NFkB inh 59 | Jurkat NFkB conf inactive | Gal4-VP16 ctr inactive | COUP-TFII conf 38
CCN(CC)c1ccc2nc3ccc(N)cc3[n+](-c3ccccc3)c2c1	Gli-Sufu block 93, COUP-TFII inh 77, Jurkat NFkB inh 83 | Jurkat NFkB conf 68 | Gal4-VP16 ctr 21 | COUP-TFII conf 73
Cc1nc(SCC(=O)Nc2nc3ccccc3s2)c(C#N)c(C)c1C	Gli-Sufu block 90, COUP-TFII inh 99, Jurkat NFkB inh 90 | Jurkat NFkB conf 89 | Gal4-VP16 ctr 91 | COUP-TFII conf 109
CCOC(=O)C1=CCN(S(=O)(=O)c2ccc(Br)cc2)C1c1ccc(Br)cc1 (stereo not drawn)	none (no result: Cardio protect, Gli-Sufu block, Jurkat NFkB inh, TAG inh, 697 NFkB inh)
Cc1cc(C(=O)NC2CCCc3c2cnn3-c2ccc(C)c(C)c2)n(C)n1 (stereo not drawn)	Gli-Sufu block 81, COUP-TFII inh 66, Jurkat NFkB inh 62, 697 NFkB inh 49 | Jurkat NFkB conf 80 | 697 NFkB conf 102 | Gal4-VP16 ctr inactive | COUP-TFII conf 69
CCOc1ccc(/C=C2\NCCc3cc(OCC)c(OCC)cc32)cc1OCC	none (no result: Cardio protect, Gli-Sufu block, Jurkat NFkB inh, TAG inh, 697 NFkB inh)
c1ccc2oc(-c3csc(N4CCOCC4)n3)cc2c1	none | Jurkat NFkB conf inactive
O=C(O)c1ccc(N/N=C/c2ccc(-c3ccccc3)cc2)cc1	none (no result: Jurkat NFkB inh, 697 NFkB inh)
O=c1c2ccccc2oc2cc(C#Cc3ccccn3)ccc12	none | Jurkat NFkB conf inactive | 697 NFkB conf inactive
CC(=O)O[C@]1(C(C)=O)CCC2C3C=C(C)C4=CC(=O)CC[C@]4(C)C3CC[C@@]21C (stereo partly drawn)	none (no result: TAG inh)
Cc1cc(C(=O)CN2C(=O)c3ccccc3S2(=O)=O)c(C)n1CC1CCCO1 (stereo not drawn)	Gli-Sufu block 83, COUP-TFII inh 93, Jurkat NFkB inh 79, 697 NFkB inh 44 | Jurkat NFkB conf inactive | 697 NFkB conf inactive | Gli-Sufu confirm 82 | SufuKO cytotox 54 | Wnt3a counter 99 | Gal4-VP16 ctr 86 | COUP-TFII conf 96
Cc1c(CCOC(=O)C23CC4CC(CC(C4)C2)C3)sc[n+]1Cc1ccccc1	none (no result: TAG inh)
